Results on four compounds are retold here after PubChem BioAssay.

Inconclusive results are not listed. Activity calls are given as the source filed them.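 How the source made its calls, unless noted: active means aptamer binding inhibition above 30%, about 3 SD of noise from non-fluorescent compounds; inactive means inhibition at or below 30%.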

Assay [1] can be described thus: rapamycin-like changes in RPL19A-GFP expression – cell-based, S. cerevisiae, multiplex flow cytometry, primary screen (AID 1862; in the data active means percent of DMSO control GFP below about 86%;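 further: lower values mimic rapamycin by blocking the RPL19A rise seen in DMSO cells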). Conditions: S. cerevisiae RPL19A-GFP strain, flow cytometry fluorescence, 3 h; at 10 µM; stronger effect = lower value. In general terms: In flow cytometry, cells or beads pass a laser one at a time.
Assay [2] can be described thus: TOR pathway GLN3 branch reporter MEP2-GFP changes – S. cerevisiae, multiplex flow cytometry, primary screen (AID 1867;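 active means GFP response, as percent of the DMSO control, above the screen-wide mean plus 3 SD, about 139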;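 further: median GFP channel fluorescence of barcode-gated MEP2-GFP cells measured by flow cytometry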). The following applies: S. cerevisiae MEP2-GFP strain, 3 h, at 10 µM, stronger effect = higher value, 100% means same as DMSO wells.
Assay [3] is described as follows: TOR pathway RTG branch CIT2 reporter changes – S. cerevisiae, GFP fusion, multiplex flow cytometry, primary screen (AID 1870;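 active means percent response above a set limit, the screen-wide mean plus 3 SD, cut at about 130% in these data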;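 further: barcoded CIT2-GFP strain pooled with four other GFP strains with rapamycin as positive control; median GFP fluorescence per well over plate mean of DMSO wells so 100% = DMSO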). Conditions: S. cerevisiae CIT2-GFP expression, 3 h, at 10 µM, stronger effect = higher value.
The nature of assay [4]: TOR pathway LAP4-GFP level changes – S. cerevisiae, multiplex flow cytometry, primary screen (AID 1873;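 active means GFP signal, as percent of the solvent control, above the screen mean plus 3 SD, about 149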). Conditions: S. cerevisiae LAP4-GFP expression, 3 h, at 10 µM, stronger effect = higher value.
Assay [5] in a line: yeast AGP1-GFP level changes, GLN3 branch – cell-based, multiplex flow cytometry, S. cerevisiae, primary screen (AID 1887;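 active means GFP signal above the screen-wide mean plus 3 SD, that is over about 124.5% of the solvent control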;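 further: AGP1-GFP fusion strain of S. cerevisiae within a five-strain barcoded multiplex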). Conditions: 3 h, at 10 µM, stronger effect = higher value.
Assay [6] is described as follows: reduced mouse 2C T cell binding to pMHC/ICAM-1 vesicles – MLPCN validation set, flow cytometry, LFA-1/ICAM-1 modulator project, pilot screen (AID 2523;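 active means response below a set limit, under 55% cells CD8-positive and vesicle-bound, and CD8 cells' 90th-percentile brightness under 279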;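 on vesicle binding response: mean PE anti-B7-1 fluorescence of CD8+ cells relative to row control; 100% = QL9-loaded vesicles with DMSO vehicle in the same plate row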). Conditions: 2C mouse CD8+ T cells, at 7 µM, stronger effect = lower value; double positive events: measured here: CD8+/vesicle+ event percentage.
Assay [7] concerns the target Integrin beta-1 (Homo sapiens) + Integrin alpha-4 (Homo sapiens) (UniProt P13612+P05556). As to the kind of experiment: alpha4beta1 integrin LIBS antibody binding reduction – U937 cells, HUTS-21 mAb, flow cytometry, validation set, VLA-4 allosteric modulator project, pilot screen (AID 2674;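 active means inhibition above 50%, about 3 SD of the validation set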;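 further: antibody binding induced by the VLA-4 ligand LDV present at three times its Kd; 0% = LDV ligand with antibody and no compound and 100% = antibody without LDV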). Conditions: HUTS-21 LIBS mAb binding, at 6.7 µM, stronger effect = higher value, binding induced by LDV ligand.

Assay [8] can be described thus: calorie-restriction mimetic ROS inhibitors, yeast – validation compound set, pilot screen (AID 2706;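 active means superoxide response below 65% of plate, a cut near 3 SD across the whole screen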;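 further: yeast exposed to compound for one week at 30 degrees C before staining; 100% = mean of all compound wells on the same plate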). The following applies: S. cerevisiae aging, superoxide DHE fluorescence; at 10 µM; stronger effect = lower value.
The target of assay [9] is Beta-adrenergic receptor kinase 1 (Homo sapiens) (UniProt P25098). The experiment in a line: GRK2 binders displacing RNA aptamer, biochemical, validation, human GRK2, bead flow cytometry (AID 488806). Conditions: bead-bound GRK2, FAM-aptamer displacement, at 10 µM, stronger effect = higher value.
Assay [10] deals with Beta-2 adrenergic receptor (Homo sapiens) (UniProt P07550). As to the kind of experiment: agonist-induced loss of surface beta2AR – cell-based, FAP fluorogen, flow cytometry, validation set, pilot screen (AID 504459;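 active means percent response above 42, roughly 3 SD of non-fluorescent test compounds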;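 further: agonist-driven loss of surface beta2AR via internalization measured by FAP dye flow cytometry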). The following applies: Am2.2-beta2AR cells, at 10 µM, stronger effect = higher value.
The target of assay [11] is AP-2 complex subunit beta (Homo sapiens) (UniProt P63010). The experiment in a line: beta-arrestin/AP2 interaction blockers – biochemical, validation set, GST-AP2 beads, flow cytometry, pilot screen (AID 504541;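 active means inhibition above 54%, about 3 SD of non-fluorescent compounds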;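 further: AP2 carries R879A mutation and is captured from E. coli lysate; bead-bound FITC arrestin peptide fluorescence measuring arrestin peptide binding to AP2; 0% = DMSO wells and 100% = excess unlabeled arrestin peptide control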). The following applies: FITC arrestin peptide, at 10 µM, stronger effect = higher value, AP2 beta2 appendage fragment, R879A mutant.
Assay [12] is described as follows: cytosolic pH regulators acting via V-ATPase – S. cerevisiae, pHLuorin, HTS validation (AID 504600; in the data active means response above about 15%;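 further: plate controls were DMSO for no effect and reference compound for full effect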). The following applies: V-ATPase proton transport, at 10 µM, stronger effect = higher value.
The subject of assay [13] is anti-desmoglein-3 scFv antibody binding to human DSG3. As to the kind of experiment: blockers of pathogenic pemphigus antibody–desmoglein-3 binding – biochemical, validation compound set, bead-based, flow cytometry, pilot screen (AID 588368;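 active means binding below the plate cutoff, the plate median minus 3 SD, with a reading above zero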;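 further: signal is the median channel fluorescence of bead-bound GFP antibody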). The following applies: Protein G beads, DSG3-Fc, scFv-GFP binding, at 10 µM, stronger effect = lower value.
Assay [14] in a line: Nile Red efflux blockade in pump-expressing yeast – validation compound set, multiplex, phenotypic, pilot screen (AID 588506;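 active means efflux inhibition above 0.42, the validation set average plus 4 SD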;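 further: Nile Red retained in cells so higher fluorescence means more efflux inhibition; 0 = negative control wells and 1 = enniatin B 25 µM full block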). Conditions: S. cerevisiae pump-expressing triplex, Nile Red efflux flow cytometry; at 10 µM; stronger effect = higher value; the pumps come from Candida albicans.
Assay [15] addresses ATP-binding cassette sub-family B member 6 (Homo sapiens) (UniProt Q9NP58). As to the kind of experiment: blockers of ABCB6-driven porphyrin uptake – K562-ABCB6 cells, flow cytometry, validation set, pilot screen (AID 588550;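 active means inhibition above the screen-wide mean plus 3 SD, about 51%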;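 further: 0% = DMSO wells and 100% = benzethonium chloride 70 µM positive control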). The following applies: K562-ABCB6 porphyrin accumulation, 1 h, at 10 µM, stronger effect = higher value.
A short description of assay [16]: AML differentiation inducers, ER-HoxA9 marrow cells – cell-based, GFP/MAC1 double positive, flow cytometry, validation set, primary screen (AID 588685;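 active means differentiation response of at least 50%, scaled between solvent and reference control, from cells with both markers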;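 further: compound exposure lasts four days before antibody staining and flow analysis; 0% = DMSO wells and 100% = 5 µM fulvestrant positive control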). Conditions: stronger effect = higher value, normalized: vehicle 0, fulvestrant 100.

ATP-binding cassette sub-family B member 6 (Homo sapiens), sequence (Q9NP58 whole entry, looked up): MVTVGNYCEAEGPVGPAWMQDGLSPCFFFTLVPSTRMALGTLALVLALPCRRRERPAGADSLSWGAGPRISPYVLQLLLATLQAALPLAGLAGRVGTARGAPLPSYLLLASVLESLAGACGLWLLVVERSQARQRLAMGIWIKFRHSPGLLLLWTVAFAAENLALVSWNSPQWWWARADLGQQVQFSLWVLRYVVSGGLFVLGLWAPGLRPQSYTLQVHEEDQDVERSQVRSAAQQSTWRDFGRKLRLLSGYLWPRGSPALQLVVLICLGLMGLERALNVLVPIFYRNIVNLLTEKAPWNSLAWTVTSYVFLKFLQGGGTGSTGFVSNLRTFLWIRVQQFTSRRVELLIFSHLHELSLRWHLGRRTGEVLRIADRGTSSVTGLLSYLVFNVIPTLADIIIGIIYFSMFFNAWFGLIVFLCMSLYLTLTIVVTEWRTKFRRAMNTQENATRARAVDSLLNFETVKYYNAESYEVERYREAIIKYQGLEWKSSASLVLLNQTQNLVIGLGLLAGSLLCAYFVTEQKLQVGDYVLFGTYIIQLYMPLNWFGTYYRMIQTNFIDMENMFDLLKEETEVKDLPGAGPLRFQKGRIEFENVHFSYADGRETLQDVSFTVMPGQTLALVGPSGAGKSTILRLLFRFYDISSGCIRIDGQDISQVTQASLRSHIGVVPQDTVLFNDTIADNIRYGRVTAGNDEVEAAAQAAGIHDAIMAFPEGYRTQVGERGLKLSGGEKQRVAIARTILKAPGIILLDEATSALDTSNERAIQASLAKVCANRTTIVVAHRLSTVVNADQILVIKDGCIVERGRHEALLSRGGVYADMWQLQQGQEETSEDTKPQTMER
Integrin beta-1 (Homo sapiens) + Integrin alpha-4 (Homo sapiens), sequence (P05556 whole entry, looked up): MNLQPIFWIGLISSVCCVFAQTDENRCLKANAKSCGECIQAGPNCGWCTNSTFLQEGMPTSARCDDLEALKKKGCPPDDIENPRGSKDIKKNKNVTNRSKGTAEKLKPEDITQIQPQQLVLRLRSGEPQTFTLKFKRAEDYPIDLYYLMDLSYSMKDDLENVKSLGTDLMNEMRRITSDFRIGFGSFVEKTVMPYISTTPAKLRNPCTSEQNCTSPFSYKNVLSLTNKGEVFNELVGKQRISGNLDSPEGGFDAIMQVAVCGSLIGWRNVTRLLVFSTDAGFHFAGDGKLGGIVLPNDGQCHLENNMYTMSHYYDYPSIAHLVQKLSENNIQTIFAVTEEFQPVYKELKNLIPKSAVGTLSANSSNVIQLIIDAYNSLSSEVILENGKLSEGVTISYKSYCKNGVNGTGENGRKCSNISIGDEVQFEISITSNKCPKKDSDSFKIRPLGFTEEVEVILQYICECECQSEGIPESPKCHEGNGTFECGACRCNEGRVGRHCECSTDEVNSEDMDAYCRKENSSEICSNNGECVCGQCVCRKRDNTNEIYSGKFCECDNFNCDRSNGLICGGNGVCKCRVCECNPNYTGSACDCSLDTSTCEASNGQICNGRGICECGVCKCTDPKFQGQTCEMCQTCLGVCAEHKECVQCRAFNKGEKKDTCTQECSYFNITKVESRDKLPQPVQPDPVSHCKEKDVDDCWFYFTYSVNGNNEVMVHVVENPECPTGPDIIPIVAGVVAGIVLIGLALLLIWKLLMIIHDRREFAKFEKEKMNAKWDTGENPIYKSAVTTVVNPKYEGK
Integrin beta-1 (Homo sapiens) + Integrin alpha-4 (Homo sapiens), sequence (P13612 whole entry, looked up): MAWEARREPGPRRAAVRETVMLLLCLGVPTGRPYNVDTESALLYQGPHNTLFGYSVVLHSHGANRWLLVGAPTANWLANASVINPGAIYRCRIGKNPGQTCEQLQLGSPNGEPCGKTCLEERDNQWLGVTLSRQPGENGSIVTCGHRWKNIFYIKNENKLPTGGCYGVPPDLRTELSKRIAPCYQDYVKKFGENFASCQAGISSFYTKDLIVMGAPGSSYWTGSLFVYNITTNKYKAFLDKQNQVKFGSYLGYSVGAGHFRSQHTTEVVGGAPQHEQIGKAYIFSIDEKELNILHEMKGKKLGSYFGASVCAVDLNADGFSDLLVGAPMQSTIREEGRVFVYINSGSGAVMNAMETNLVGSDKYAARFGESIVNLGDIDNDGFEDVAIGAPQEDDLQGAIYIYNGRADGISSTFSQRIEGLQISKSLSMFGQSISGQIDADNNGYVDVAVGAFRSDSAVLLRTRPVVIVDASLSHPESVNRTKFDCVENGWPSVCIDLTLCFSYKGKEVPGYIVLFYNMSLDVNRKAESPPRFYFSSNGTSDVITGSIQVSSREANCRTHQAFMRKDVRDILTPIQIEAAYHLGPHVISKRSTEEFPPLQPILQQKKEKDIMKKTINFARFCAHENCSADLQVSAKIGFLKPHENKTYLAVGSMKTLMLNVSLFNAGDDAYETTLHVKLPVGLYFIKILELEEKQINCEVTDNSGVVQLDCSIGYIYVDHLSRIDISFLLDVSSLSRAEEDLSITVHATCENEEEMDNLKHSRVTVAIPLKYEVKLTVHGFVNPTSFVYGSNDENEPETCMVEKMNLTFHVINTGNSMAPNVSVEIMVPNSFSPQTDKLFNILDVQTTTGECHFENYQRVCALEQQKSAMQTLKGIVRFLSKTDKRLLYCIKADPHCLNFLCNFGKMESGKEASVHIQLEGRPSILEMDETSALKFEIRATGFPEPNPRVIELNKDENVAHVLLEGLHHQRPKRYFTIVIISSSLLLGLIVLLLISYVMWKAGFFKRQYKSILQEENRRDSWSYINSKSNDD
Beta-adrenergic receptor kinase 1 (Homo sapiens), sequence (P25098 whole entry, looked up): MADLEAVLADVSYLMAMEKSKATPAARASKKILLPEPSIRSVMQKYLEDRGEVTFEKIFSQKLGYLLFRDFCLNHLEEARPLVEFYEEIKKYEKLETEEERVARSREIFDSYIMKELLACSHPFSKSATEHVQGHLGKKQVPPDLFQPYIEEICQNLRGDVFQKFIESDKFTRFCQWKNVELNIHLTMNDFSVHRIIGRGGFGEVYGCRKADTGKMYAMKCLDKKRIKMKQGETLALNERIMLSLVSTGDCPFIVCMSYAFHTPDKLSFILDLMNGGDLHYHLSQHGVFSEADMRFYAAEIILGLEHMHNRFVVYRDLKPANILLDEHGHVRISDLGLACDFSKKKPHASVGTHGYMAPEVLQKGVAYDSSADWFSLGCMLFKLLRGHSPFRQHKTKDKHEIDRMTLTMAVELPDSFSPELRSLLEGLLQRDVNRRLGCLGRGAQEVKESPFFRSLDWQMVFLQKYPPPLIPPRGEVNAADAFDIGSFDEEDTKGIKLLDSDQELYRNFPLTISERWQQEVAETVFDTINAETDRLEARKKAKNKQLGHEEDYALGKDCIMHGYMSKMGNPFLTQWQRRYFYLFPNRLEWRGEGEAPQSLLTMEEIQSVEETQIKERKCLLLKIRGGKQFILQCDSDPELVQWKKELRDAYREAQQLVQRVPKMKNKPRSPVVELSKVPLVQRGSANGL
AP-2 complex subunit beta (Homo sapiens), sequence (P63010 whole entry, looked up, the tested form may be a part, one chain of several): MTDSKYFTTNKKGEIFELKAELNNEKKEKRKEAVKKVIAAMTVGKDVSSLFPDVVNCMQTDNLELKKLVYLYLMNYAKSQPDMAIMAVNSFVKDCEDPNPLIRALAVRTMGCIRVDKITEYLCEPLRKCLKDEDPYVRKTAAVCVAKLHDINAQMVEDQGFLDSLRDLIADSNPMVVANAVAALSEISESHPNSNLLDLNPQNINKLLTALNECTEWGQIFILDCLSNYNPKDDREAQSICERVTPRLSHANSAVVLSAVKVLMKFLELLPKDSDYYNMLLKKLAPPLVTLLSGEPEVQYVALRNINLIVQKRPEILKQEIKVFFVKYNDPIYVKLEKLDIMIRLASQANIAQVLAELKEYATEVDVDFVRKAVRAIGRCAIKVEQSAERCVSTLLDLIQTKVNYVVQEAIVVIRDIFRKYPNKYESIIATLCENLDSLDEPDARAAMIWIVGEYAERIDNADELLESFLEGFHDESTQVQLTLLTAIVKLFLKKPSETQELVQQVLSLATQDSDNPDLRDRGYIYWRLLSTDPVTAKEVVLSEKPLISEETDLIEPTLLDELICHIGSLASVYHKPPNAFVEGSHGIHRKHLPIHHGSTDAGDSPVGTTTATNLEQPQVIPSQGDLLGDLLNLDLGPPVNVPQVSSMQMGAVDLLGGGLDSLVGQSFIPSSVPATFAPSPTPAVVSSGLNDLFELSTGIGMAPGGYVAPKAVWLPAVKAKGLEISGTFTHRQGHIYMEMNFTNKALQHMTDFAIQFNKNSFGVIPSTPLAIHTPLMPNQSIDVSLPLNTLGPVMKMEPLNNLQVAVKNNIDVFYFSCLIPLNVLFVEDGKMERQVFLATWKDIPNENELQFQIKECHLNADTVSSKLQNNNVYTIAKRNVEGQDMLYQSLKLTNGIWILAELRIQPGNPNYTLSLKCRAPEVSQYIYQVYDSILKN
Beta-2 adrenergic receptor (Homo sapiens), sequence (P07550 whole entry, looked up): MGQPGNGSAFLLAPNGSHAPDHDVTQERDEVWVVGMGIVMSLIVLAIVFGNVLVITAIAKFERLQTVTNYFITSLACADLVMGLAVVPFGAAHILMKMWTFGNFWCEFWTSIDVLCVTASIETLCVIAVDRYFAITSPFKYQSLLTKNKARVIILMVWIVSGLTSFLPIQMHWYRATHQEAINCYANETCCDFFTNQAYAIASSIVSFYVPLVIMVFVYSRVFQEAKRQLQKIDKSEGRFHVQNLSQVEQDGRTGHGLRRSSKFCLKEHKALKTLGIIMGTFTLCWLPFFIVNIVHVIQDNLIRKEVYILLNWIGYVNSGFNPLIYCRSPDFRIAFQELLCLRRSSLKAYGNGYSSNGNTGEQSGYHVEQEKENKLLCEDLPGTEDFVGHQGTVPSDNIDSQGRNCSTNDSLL

For the compound `CCCCOc1ccc(C(=O)CCN2CCCCC2)cc1`, the percent of DMSO control GFP in [1] is 109% (inactive). Moreover, the GFP response vs DMSO in assay [2] is 96.6% (inactive); in [4], 126% (inactive). For the same compound, the percent response of DMSO control in assay [3] is 97.6% (inactive). Besides, the GFP response, % of DMSO in assay [5] was 78.8% (inactive). This compound displayed a double positive events in assay [6] of 58.1%. Besides, in [6], the vesicle binding response is 108% (inactive). Further, the inhibition (commonly the change of the read-out against control, counted positive when it falls) is -9.13% (inactive) in [7], -10.4% (inactive) in assay [11] and 7% (inactive) in [15]. Further, the superoxide response (% of plate) in assay [8] is 83.9% (inactive). For the same compound, the aptamer binding inhibition in [9] is -1% (inactive). The response in assay [10] is 26.6% (inactive); in assay [12], 7.43% (inactive). The binding (% of control) in assay [13] is 104% (inactive). Besides, the efflux inhibition (fraction of control) in assay [14] is 0.11 (inactive). Further, the differentiation response in assay [16] is 4.2% (inactive).

On to `NCCc1ccc(O)c(O)c1`, for which, in [1], the percent of DMSO control GFP was 98.2% (inactive). Further, the GFP response vs DMSO in assay [2] is 107% (inactive); in [4] it was 92% (inactive). Besides, in assay [3], the percent response of DMSO control was 93.1% (inactive). The GFP response, % of DMSO in assay [5] is 95.6% (inactive). In [6], this compound gave a double positive events of 65.4%. In addition, in [6], the vesicle binding response is 831% (inactive). For the same compound, the inhibition was -10.8% (inactive) in assay [7], 11.9% (inactive) in assay [11] and 6% (inactive) in assay [15]. The superoxide response (% of plate) in assay [8] is 90.7% (inactive). In addition, in [9], the aptamer binding inhibition was 3% (inactive). For the same compound, the response is 11.2% (inactive) in assay [10] and -0.98% (inactive) in assay [12]. Further, the binding (% of control) in [13] is 94.3% (inactive). The efflux inhibition (fraction of control) in [14] was 0.08 (inactive). Further, the differentiation response in [16] was 5.13% (inactive).

With `CC(C)Cc1ccc(C(C)C(=O)O)cc1` (stereo not drawn), the percent of DMSO control GFP in assay [1] is 105% (inactive). Also, the GFP response vs DMSO in assay [2] is 104% (inactive); in assay [4], 142% (inactive). The percent response of DMSO control in [3] was 95.7% (inactive). For the same compound, the GFP response, % of DMSO in assay [5] was 111% (inactive). In addition, the double positive events in [6] amounted to 59.8%. Moreover, the vesicle binding response in assay [6] is 141% (inactive). In addition, the inhibition in [7] is 4.84% (inactive); in [11] it was -1.77% (inactive); in assay [15] it was 5% (inactive). Moreover, the superoxide response (% of plate) in [8] is 144% (inactive). For the same compound, the aptamer binding inhibition in [9] is 0% (inactive). Moreover, the values for the response in assay [10] and in assay [12] were -11.9% (inactive) and 0.95% (inactive), respectively. The binding (% of control) in assay [13] is 107% (inactive). Further, in assay [14], the efflux inhibition (fraction of control) is -0.17 (inactive). Moreover, the differentiation response in assay [16] was -1.05% (inactive).

Consider `COc1ccc(CC(=O)Nc2cccc(C(=O)Nc3ccccc3C(=O)O)c2)cc1OC`, for which the percent of DMSO control GFP in [1] was 103% (inactive). For the same compound, the GFP response vs DMSO in assay [2] was 102% (inactive); in assay [4], 103% (inactive). Also, the percent response of DMSO control in assay [3] was 96.4% (inactive). The GFP response, % of DMSO in [5] was 108% (inactive). Also, in assay [6], the double positive events came to 61.5%. Besides, the vesicle binding response in [6] is 181% (inactive). Also, the inhibition in assay [7] is 6.55% (inactive); in assay [11], -0.19% (inactive); in assay [15], 8% (inactive). Further, the superoxide response (% of plate) in assay [8] was 108% (inactive). Besides, in assay [9], the aptamer binding inhibition is 6% (inactive). Besides, the response in [10] was -21.7% (inactive); in assay [12], 2.28% (inactive). The binding (% of control) in assay [13] is 99.7% (inactive). Besides, the efflux inhibition (fraction of control) in assay [14] is 0 (inactive). Besides, the differentiation response in [16] was 26.5% (inactive).
